Most compounds without a hit are left out; they make up all but 15% or so of the library.
ELG1 repair inh: inhibitors of ELG1-dependent DNA repair in HEK293T cells; HEK293T ELG1-luciferase reporter, luminescence, 16 h; DNA damage induced by 5-fluorouridine; Potency, µM (series often up to 46.1 µM), actives largely listed as inhibitors; 330,000 compounds, 2.3% hits; AID 504467; note: nearly all actives have a fitted effect of over 55% in size
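Overnight (16 hr) co-exposure of 2,000 cells/well to 5-fluorouridine and compound at 37 °C preceded detection. Luciferase was quantified via ONE-Glo luminescence; loss of signal denotes inhibition.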
TDP1 cell CPT: growth inhibition of DT40 Tdp1-/-;hTDP1 cells with camptothecin (screen for TDP1 inhibitors) | AID 686979 | chicken DT40 Tdp1-/-;hTDP1 cells + 20 nM CPT, ATP luminescence, 48 h | Potency, µM (top dose mostly 46.2 µM), most hits filed as inhibitors | 420,000 compounds, 12% hits; note: nearly all actives have a fitted effect of over 55% in size
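Chicken DT40 Tdp1-/- cells complemented with human TDP1, 400 cells/well, exposed to compounds plus 20 nM camptothecin for at least 48 h at 37 C; viability read as ATP content by CellTiter-Glo luminescence.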
12-LOX inh: blocks human arachidonate 12S-lipoxygenase; purified 12hLO, xylenol orange hydroperoxide absorbance; Potency, µM (doses to about 108 µM), usual class: inhibitors; 580,000 compounds, 1.1% hits; AID 1671190
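Purified human 12hLO (150 nM final) in 25 mM Hepes, 0.01% Triton X-100, pH 7.0 was preincubated 15 min at room temperature with compound. Then 40 uM arachidonic acid was added, 30 min. Hydroperoxide was read by Fe-XO absorbance ratio 573/405 nm.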
Gal4-VP16 FLuc: counter-screen for ROR gamma inhibitors: Gal4-VP16 reporter | AID 2546 | Potency, µM (series often up to 53.6 µM), actives largely listed as inhibitors | 310,000 compounds, 3.5% hits | Drosophila S2 Gal4-VP16 UAS-luciferase, luminescence, 20 h;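 note: Gal4-VP16 expression switched on by copper sulfate through the metallothionein promoter; nearly all actives have a fitted effect of over 50% in size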
RORg inh: blocks mouse ROR gamma transcriptional activity; 310,000 compounds, 5.4% hits; Potency, µM (doses to about 53.6 µM), hits mostly inhibitors; Drosophila S2 Gal4-RORgamma UAS-luciferase reporter, 20 h; AID 2551; P51450; note: nearly all actives have a fitted effect of over 60% in size
Target sequence (P51450 whole entry, looked up, the tested form may be a part): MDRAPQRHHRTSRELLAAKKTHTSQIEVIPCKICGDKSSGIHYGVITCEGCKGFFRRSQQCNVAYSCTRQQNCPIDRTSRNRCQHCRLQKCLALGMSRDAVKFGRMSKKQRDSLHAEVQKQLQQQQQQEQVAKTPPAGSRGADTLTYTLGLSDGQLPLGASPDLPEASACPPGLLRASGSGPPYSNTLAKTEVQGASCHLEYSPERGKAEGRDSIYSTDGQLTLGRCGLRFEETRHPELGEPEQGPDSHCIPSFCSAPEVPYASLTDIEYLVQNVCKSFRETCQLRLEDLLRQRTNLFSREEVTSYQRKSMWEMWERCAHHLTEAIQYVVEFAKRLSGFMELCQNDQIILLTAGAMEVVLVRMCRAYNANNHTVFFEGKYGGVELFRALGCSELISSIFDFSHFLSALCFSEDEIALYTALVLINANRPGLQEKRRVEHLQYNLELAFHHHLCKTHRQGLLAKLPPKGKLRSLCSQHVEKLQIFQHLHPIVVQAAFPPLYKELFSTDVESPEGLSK
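Luminescence from a UAS-regulated Photinus luciferase reporter in stably transfected Drosophila Schneider cells is measured; decreased signal marks ROR gamma inhibition. Fusion expression is induced by 700 uM copper sulfate for 20 hr.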
DT40 TDP1 no CPT: qHTS for Inhibitors of human tyrosyl-DNA phosphodiesterase 1 (TDP1): qHTS in cells in absence of CPT. DT40 Tdp1-/- hTDP1 cells, no CPT, ATP luminescence, 48 h. Potency, µM (highest dose often 46.2 µM), most hits filed as inhibitors. 420,000 compounds, 15% hits. AID 686978, 2013; note: nearly all actives have a fitted effect of over 55% in size
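Cells were dispensed at 400 per well, compounds added by pin tool, plates incubated ≥48 hr at 37 °C, then CellTiter-Glo added for 30 min at room temperature before luminescence reading. Line: DT40 Tdp1-/- complemented with hTDP1; camptothecin omitted.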
A number is an active result; – = inactive; ? = inconclusive; · = no result shown; [ ] = another dose, or the depositor's remark. Calls come from the whole dose curve; as a rule, active = well fitted curve in the direction sought with a large enough effect; inconclusive = small, poorly fitted or top-dose-only effect, or another doubt; inactive = no such curve, though single readings can be large; an effect the other way counts as inactive or inconclusive.

SMILES	ELG1 repair inh	TDP1 cell CPT	12-LOX inh	Gal4-VP16 FLuc	RORg inh	DT40 TDP1 no CPT
CC1=NN(C(=O)c2cccnc2)C(O)(C(F)(F)F)C1 (configuration not stated)	–	–	–	13µM	7.9µM	–
O=C(O)CCC(=O)N[C@H]1CO[C@H]2[C@@H]1OC[C@@H]2n1nnnc1Oc1ccc2c(c1)OCO2	·	·	–	·	·	·
CSCCC(NS(=O)(=O)c1ccc2ccccc2c1)C(=O)OCC(=O)c1ccc(C(C)C)cc1 (configuration not stated)	?	23µM	–	–	–	16µM
O=[N+]([O-])c1cc(S(=O)(=O)NCCN2CCOCC2)ccc1Sc1nnnn1-c1ccccc1	?	5.8µM	–	20µM	11µM	6.5µM
CNCc1cn(C2CCN(Cc3c(OC)ccc(F)c3F)CC2)nn1	·	·	–	·	·	·
Cc1nc2ccc(S(=O)(=O)NC(C(=O)N3CCN(c4ccc(Cl)cc4)CC3)C(C)C)cc2s1 (configuration not stated)	·	?	–	·	·	?
COCCNC(=O)[C@@H]1CCC[C@@H](NCc2nccs2)CN(C)C(=O)C1	·	·	–	·	·	·
CCc1cccc(CC)c1N(COC)C(=O)Cn1cnc2ccccc21	–	?	–	–	10µM	?
Cc1ccc(C2=[N+]([O-])C(C)(C)C(c3ccc(C)cc3)=[N+]([O-])C2(C)C)cc1	·	·	–	·	·	·
Cc1ccc(-c2ocnc2C(=O)Nc2ccc(C)c(Cl)c2)o1	·	·	–	·	·	·
O=C(CCCN1C(=O)/C(=C\c2cccs2)SC1=S)NNC(=O)c1ccncc1	–	–	–	?	–	–
CCOC(=O)c1nnn(-c2ccc([N+](=O)[O-])cc2)c1C	?	–	–	–	–	–
O=C(CCC1N=C2c3ccccc3N=C(SCc3ccc(F)cc3)N2C1=O)N1CCN(c2ccccc2)CC1 (configuration not stated)	·	?	–	·	·	26µM
COc1cc(NC(=S)NCc2ccco2)cc(OC)c1	–	–	–	–[0.365 µM]	5.6µM	–
O=C(CC1N=C2c3ccccc3N=C(SCC(=O)Nc3ccc(F)cc3)N2C1=O)NCc1ccco1 (configuration not stated)	·	?	–	·	·	16µM
CN1CC(c2ccc(Cl)c(Cl)c2)[C@@]2(COc3ccccc3C2=O)[C@@]12C(=O)Nc1ccccc12 (some centres not stated)	–	18.4µM	–	–	–	?
Cc1ccc(NC(=O)CSc2nnc(-c3n[nH]c4ccccc34)n2-c2ccccc2)c(C)c1	23µM	15µM	–	–	?	?
Cc1ccc(S(=O)(=O)/N=C2/NC(=O)/C(=C/c3ccncc3)S2)cc1	?	·	?	–	–	·
CCCc1ccc(C(=O)NC(=O)c2ccccc2O)cc1	?	2.3µM	–	1.6µM	2.8µM	2.9µM
Cc1cc(C)c(C#N)c(=N)o1	?	20.6µM	?	–	–	25.9µM
O=C(c1ccccc1)N1CCN(c2ccc([N+](=O)[O-])c(NCc3cccnc3)c2)CC1	?	?	–	–	–	?
Cc1ccc(CNc2ncnc3onc(C)c23)cc1	·	16µM	–	·	·	15µM
COc1ccc(-c2ccc(CN3C(C)C(=O)N(Cc4cn(CCC5OCCO5)nn4)CCS3(=O)=O)cc2)cn1 (configuration not stated)	·	?	?	·	·	21µM
CCN(CC)C(=O)[C@@H]1CCC[C@@H](NC2CCN(C)CC2)CN(C)C(=O)C1	·	·	–	·	·	·
COc1cc([N+](=O)[O-])cc(/C=N/NC(=O)C(O)(c2ccccc2)c2ccccc2)c1O	–	4.11µM	–	0.891µM	0.355µM	?
SMILES	ELG1 repair inh	TDP1 cell CPT	12-LOX inh	Gal4-VP16 FLuc	RORg inh	DT40 TDP1 no CPT
CCCNC(=O)NC(=O)CSc1ccc2ccccc2n1	·	·	–	·	·	·
Cc1ccc(-c2nc3cnccn3c2NCCC(=O)O)cc1	·	·	–	·	·	·
O=C(Cn1cc(SCc2ccc(Br)cc2)c2ccccc21)N1CCCCC1	·	?	?	·	·	16µM
Cc1ccccc1OCCn1cc(C(=O)C(=O)N2CCOCC2)c2ccccc21	–	–	–	–	–	?
CC(C)(C)OC(=O)N1CCCN(C(c2ccnc3ccccc23)c2nnnn2-c2ccc3c(c2)OCCO3)CC1 (configuration not stated)	·	?	?	·	·	3.7µM
COc1ccc2[nH]c3c(NCCN(C(C)C)C(C)C)ncnc3c2c1	–	16µM	–	–	–	18µM
FC(F)(F)c1cccc(CSc2nnc(-c3ccncc3)n2-c2ccc(Br)cc2)c1	·	·	–	·	·	·
O=[N+]([O-])c1cc(S(=O)(=O)NCCCN2CCOCC2)ccc1Cl	?	–	–	–	–[10 µM]	–
CCOc1ccccc1CNC(=O)C1CCN(c2nnc(C)c3c(C)n(-c4ccc(C)cc4)nc23)CC1	?	5.8µM	–	18µM	13µM	13µM
Cc1nn(-c2ccccc2)c(C)c1CCC(=O)N1CCN(S(=O)(=O)c2ccc(F)cc2F)CC1	·	·	–	·	·	·
CCN(CC(=O)NC1CCS(=O)(=O)C1)C(=O)c1cc(-c2ccc(C)cc2)nc2ccccc12 (configuration not stated)	·	·	–	·	·	·
O=C(Nc1ccccc1)c1cccc(Cn2cc(C(F)(F)F)ccc2=O)c1	–	?	–	–	–	20.6µM
COc1ccc(/C=C(\C#N)C(=O)N2CCOCC2)cc1Br	–	–	–	–	–	–
O=C(CCl)Nc1cccc(-c2cnc3ccccc3n2)c1	9.2µM	2.9µM	–	–	–	2.3µM
NC(=O)C(=O)N/N=C/C1CCCCC1	·	·	–	·	·	·
Cc1ccc(S(=O)(=O)N2c3ccccc3-c3c(ssc3=S)C2(C)C)cc1	–	?	?	?	–	?
CC(C)CCNC(=O)N1CCC(N2CC3CC(C2)[C@H]2CCCC(=O)N2C3)CC1 (some centres not stated)	·	·	–	·	·	·
COc1ccc(CSc2nc3ccncc3n2Cc2ccccc2)cc1	·	·	–	·	·	·
CC(C)C1CC(CCNCc2ccc(N(C)C)cc2)(c2ccccc2)CCO1 (configuration not stated)	–	7.31µM	–	–	–	7.31µM
COc1ccccc1C1=NOC(C(=O)N2CCN(c3ccccc3)CC2)C1 (configuration not stated)	·	·	–	·	·	·
Cc1ccccc1OCC(=O)N/N=C/c1ccc(N(C)C)cc1	–	–	–	–	–	?
CCCNC(=O)C1(C)CCCN(C(=O)c2cccc(Cl)c2)C1 (configuration not stated)	·	–	–	·	·	–
Cc1cc(Cl)ccc1C(O)c1ncc(-c2ccc(Cl)cc2)[nH]1 (configuration not stated)	·	13µM	–	·	·	?
O=C(COc1ccccc1F)Nc1ccc(S(=O)(=O)NCc2ccco2)cc1	–	?	–	–	–	18µM
O=[N+]([O-])c1ccc(C=C2c3ccccc3-c3ccccc32)cc1	·	–	·	·	·	18µM
CCCN1C(SCC(=O)Nc2cccc(Cl)c2C)=NS(=O)(=O)c2ccccc21	·	·	–	·	·	·

Bioassay records (PubChem)
